Experimental data published in PubChem BioAssay AID1240 (Sanford-Burnham Center for Chemical Genomics, 2008).
Out of some 50,000 compounds screened, about 800 (1.6%) showed an effect of 50% or more. This excerpt belongs to a sample that is enriched for strong results.

molecular target: Bcl-2-like protein 10 (Homo sapiens) (UniProt Q9HD36); test: TR3 peptide-Bcl-B binding displacers, biochemical primary FP assay, phenotype converters (AID 1240); conditions: GST-Bcl-B / FITC-TR3 peptide fluorescence polarization; stronger effect = higher value; compound at 3.75 mg/L;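 further: 0% = Bcl-B with tracer peptide and DMSO and 100% = tracer peptide lacking Bcl-B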
Sequence (Q9HD36 whole entry, looked up): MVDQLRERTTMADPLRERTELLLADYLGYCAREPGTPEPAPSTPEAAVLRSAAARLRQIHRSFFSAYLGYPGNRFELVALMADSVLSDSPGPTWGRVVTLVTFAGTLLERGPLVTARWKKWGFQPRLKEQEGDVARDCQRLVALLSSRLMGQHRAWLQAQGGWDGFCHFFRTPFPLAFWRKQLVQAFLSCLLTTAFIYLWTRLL

Structure (SMILES) | displacement
O=C1c2ccccc2C(=O)c2c1c(Cl)c(Cl)c(Cl)c2N1CCCC1 | 8%
FC(F)(F)c1cc(/C=C/c2ccccc2)no1 | 7.7%
Cc1cc(C=C2C(=O)c3ccccc3C2=O)c(-c2ccccc2)n1-c1ccccc1 | 68%
CCOc1ccc(/C=C2\SC(=S)N(CCC(=O)Nc3ccccn3)C2=O)cc1 | -4.3%
CC(=O)NC1=NC(=O)/C(=C\c2sccc2C)S1 | 98.2%
N#C/C(=C\c1ccc(-c2ccc(Cl)c(Cl)c2)o1)C(N)=O | 7.8%
COc1cccc(Nc2nc(-c3ccc(S(=O)(=O)N4CCOCC4)cc3)cs2)c1 | 10.4%
COc1cccc(/C=c2/sc3nc4ccccc4n3c2=O)c1 | 92.4%
CCOc1cc(/C=C2/C(=O)NC(=O)N(c3ccccc3)C2=O)ccc1OCc1ccc([N+](=O)[O-])cc1 | 75.9%
Oc1ccccc1/C=N/Nc1nc2ccccc2s1 | 0.6%
O=C(O)c1cccc2c1NC(c1ccccc1Br)C1CC=CC21 (centres undefined) | 132%
CCOc1ccc(S(=O)(=O)N(CC(=O)NC)c2ccc(C)cc2)cc1 | 1.7%
O=C(Nc1ccc2nn(-c3ccc(Cl)cc3)nc2c1)c1ccccc1I | 7.4%
COc1cc(/C=C2/C(=O)NC(=O)N(c3cccc(C)c3)C2=O)ccc1OCCOc1ccccc1 | 19%
CCOC(=O)C1=C(C)N=c2s/c(=C\c3ccco3)c(=O)n2C1c1ccccc1 (centres undefined) | 16.5%
COc1ccc(-n2nc3cc(C)c(NC(=O)c4ccc(Br)o4)cc3n2)cc1 | 117%
CC1=Nc2ccccc2/C1=C\c1sc(=S)n(-c2cccc(F)c2)c1O | -1.7%
O=C(Nc1cccnc1)c1ccc(-c2ccc(Br)cc2)o1 | -5.1%
CCc1ccc(/C=C2\C(=O)NN(c3ccc(Cl)c(Cl)c3)C2=O)cc1 | 5.7%
C/C(=N\N=C1\NC(=O)C(CC(=O)Nc2ccccc2C(F)(F)F)S1)c1ccco1 (centres undefined) | -7.9%
COc1cccc(-c2csc(-c3cc4cccc(OC)c4oc3=O)n2)c1 | -23.1%
COc1ccccc1N=Cc1c(O)c(C(=O)Nc2ccccc2)cc2ccccc12 | 105%

Structure (SMILES) | displacement
COc1c(Br)cc(Br)cc1/C=c1\sc2nc3ccccc3n2c1=O | 21.9%
COC(=O)c1ccc(C(=O)OC)c(NC(=O)COc2ccc(Cl)cc2C)c1 | 5.4%
COc1ccc(C(=O)NC(=S)NCc2ccco2)cc1 | 9.4%
Clc1ccccc1COc1cccc(/C=N/Nc2nc(N3CCOCC3)nc(N3CCOCC3)n2)c1 | 2.6%
C=COCCNC(=O)C(=O)Nc1ccc(F)cc1 | 5%
COc1ccc(C2/C(=C(\O)c3ccc(Cl)cc3)C(=O)C(=O)N2c2cccnc2)c(OC)c1 (centres undefined) | -7.1%
Oc1ccc(Br)cc1CN1CCN(Cc2c[nH]c3ccccc23)CC1 | -2.7%
C/C(=C\C(=O)c1ccc(C)cc1)Nc1ccc(I)cc1 | 7.2%
O=C1NC(=O)N(c2ccccc2Cl)C(=O)/C1=C\C=C\c1ccco1 | 15.6%
Cc1cc(N(C)/N=C/c2ccccc2Cl)nc(-c2ccccc2O)n1 | 5.1%
O=C(NCc1ccncc1)c1ccc(Cl)cc1 | -3.5%
COc1ccc(-n2c(=O)c3c4c(sc3n3c(SCC(N)=O)nnc23)CCCC4)cc1 | 0.7%
Cc1cc(C)cc(-n2c(O)c(/C=C3\C=Nc4ccccc43)c(=O)[nH]c2=O)c1 | 71.2%
COc1ccc2nc(NC(=O)COc3ccc(Cl)cc3)sc2c1 | 14.5%
O=C1NC(=O)C(=Cc2ccc(OC(=O)c3cccc([N+](=O)[O-])c3)cc2)C(=O)N1 | 1.8%
O=C1CC(N2CCN(c3ccccc3)CC2)C(=O)N1c1ccc(I)cc1 (centres undefined) | -0.8%
COc1ccc(C2C(C(=O)c3cccs3)=C(O)C(=O)N2c2nncs2)cc1OC (centres undefined) | 84.6%
Cc1ccc(Sc2ccc(/C=c3\sc4nc5ccccc5n4c3=O)o2)cc1 | 86.8%
CC(=O)NC1=NC(=O)/C(=C\c2ccccc2Cl)S1 | 14%
COc1cccc(/C=N/NC(=O)c2cc(C)[nH]n2)c1OC | -9%
O=C(c1cccc(I)c1)N1CCN(c2ccccn2)CC1 | 6.9%
CCc1cc2c(=O)c(-c3nc4ccccc4[nH]3)coc2c(CN2CCOCC2)c1O | 8.5%

Structure (SMILES) | displacement
CCOC(=O)C1=C(O)/C(=C/c2ccc(Cl)cc2)SC1=Nc1ccc(OC)cc1 | 3.1%
Cc1cccc(NC(=O)/C(C#N)=C/c2cn(CC(=O)Nc3ccccc3)c3ccccc23)c1C | -60.5%
C=CCOC(=O)C1=C(C)NC(=S)NC1c1ccccc1OCC (centres undefined) | 2.1%
COc1ccc(Oc2coc3cc(OC(C)=O)ccc3c2=O)cc1 | 11.2%
Cc1[nH]n(-c2ccc([N+](=O)[O-])cc2)c(=O)c1C=NC1CCCCC1 | -1.9%
COc1ccc(/C=C2\SC(N3CCCC3)=NC2=O)c(OC)c1 | -18.5%
Cc1ccc(OCC(=O)O/N=C(\N)c2ccncc2)c(C)c1 | 2.5%
O=C1C2=C(Nc3ccccc3SC2c2ccc([N+](=O)[O-])cc2)c2ccccc21 (centres undefined) | -6%
CCc1ccccc1NC(=O)c1c(NC(=O)c2ccccc2Cl)sc2c1CCC2 | 61.2%
CCc1ccc(-c2nc3cc(NC(=O)c4ccccc4OC)ccc3o2)cc1 | 8.5%
Cc1c(Cl)cccc1N1C(=O)c2ccccc2C1=O | 7.1%
CCc1ccccc1NC1=C(Cl)C(=O)N(c2ccc(C)cc2C)C1=O | 16.8%
CC(C)c1ccc(N2C(=O)NC(=O)/C(=C/c3ccccc3O)C2=O)cc1 | 0.6%
c1ccc(CCSc2nc3ccccc3[nH]2)cc1 | 6.2%
COc1ccc(NC(=O)CN(c2ccc(Cl)cc2)S(C)(=O)=O)c(OC)c1 | 10.7%
Cc1ccc(/C=C2\SC(=Nc3ccc(O)cc3)NC2=O)cc1 | 0.1%
c1ccc2nc(NCc3ccncc3)ccc2c1 | -8.8%
CN1CCN(CCOCCOc2ccccc2)CC1 | -7.9%
COc1cc(/C=C2/SC(=S)N(C)C2=O)ccc1OCCOc1ccc(Br)cc1 | 2.3%
O=C(c1ccccc1)N1CCN(CCCc2ccccc2)CC1 | -9.4%
